Test results reported in PubChem BioAssay (NCI).
Compounds without any hit were thinned out: in the full panel of roughly 83,000, 20% have a hit.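 Each cell line was grown in a 96-well plate and treated with one concentration of compound for 48 hours. Values below 10 were considered active.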 Unmarked numbers belong to inactive results. The source made the active and inactive calls.

These compounds were tested on NCI-H460 lung (assay: NCI-60 one-dose screen, 48 h (100 = growth as untreated, 0 = no growth, -100 = all killed)). Conditions: 10 µM unless noted.
`CC[C@H](C)[C@H](NC(=O)c1ccccn1)C(=O)N(C)[C@H](C[C@@H](OC(C)=O)c1nc(C(=O)N[C@@H](Cc2ccccc2)C[C@H](C)C(=O)OC)cs1)C(C)C` was tested, and the growth was 9.13% (active). `O=[N+]([O-])c1cnc[nH]1` showed a growth of 108%. In the case of `CC(=O)O[C@H]1CC[C@]2(C)[C@H]3CC[C@]4(C)[C@@H](OC(C)=O)CC[C@H]4[C@@H]3[C@@H](C)[C@]2(O)C1`, the growth was 116%. For `CCN(CC)CCOC(=O)C(OC(C)C)(c1ccccc1)c1ccccc1`, the growth was 100%. For `O=C1NC(=O)C(=Cc2cccn2CCCCCn2c3ccccc3c(=O)c3ccccc32)C(=O)N1`, the growth was 108%. With `COc1ccc(Nc2ccc([N+](=O)[O-])cc2[N+](=O)[O-])cc1CN(CCCl)CCCl` the growth was 7.13% (active). For `CCCC[C@H](NC(=O)[C@H]1CCCCN1C)C(=O)N(C)[C@H](C[C@@H](OC(C)=O)c1nc(C(=O)N[C@@H](Cc2ccccc2)C[C@H](C)C(=O)OCC)cs1)C(C)C`, the growth was 6.75% (active). For `Nc1c(F)cc(-c2nc3cc(F)ccc3[se]2)cc1F`, the growth was 14.5%. In the case of `COC(=O)[C@H](Cc1ccccc1)NC(=O)c1csc([C@@H](C[C@H](C(C)C)N(C)C(=O)[C@@H](NC(=O)[C@H]2CCCCN2C)C2CC2)OC(C)=O)n1`, the growth was 1.93% (active). In the case of `COC(=O)[C@@H](C)C[C@H](Cc1ccccc1)NC(=O)c1nc([C@@H](C[C@H](C(C)C)N(C)C(=O)[C@@H](NC(=O)[C@H]2CC(=O)CCN2C)C(C)C)OC(C)=O)sc1C(C)C`, the growth was 3.43% (active). For `CC(C)=CCC[C@H](C(=O)O)[C@@H]1CC[C@]2(C)C3=C(CC[C@@]12C)[C@@]1(C)CC[C@H](O)C(C)(C)[C@@H]1CC3`, the growth was 109%. `C=CC[PH+](c1ccccc1)c1ccccc1.C=CC[PH+](c1ccccc1)c1ccccc1.[Cl][Pt][Cl]` gave a growth of 91.9%. `CN1CCC(O)(c2ccc(F)cc2)C(C(=O)c2ccc(F)cc2)C1` (configuration not stated) showed a growth of 109%. With `COc1ccc2c(c1)c(-c1nc(-c3c[nH]c4ncccc34)cs1)cn2CCN1CCOCC1` the growth was 40.8%. With `COC(=O)[C@@H](C)C[C@H](Cc1ccccc1)NC(=O)c1csc([C@@H](C[C@H](C(C)C)N(C)C(=O)[C@@H](NC(=O)[C@H]2CCCCN2C)C(C(F)(F)F)C(F)(F)F)OC(C)=O)n1` the growth was 5.59% (active). `CN1CC(=O)N(O)C1(C)c1cccnc1` (configuration not stated) was tested, and the growth was 105%. `COc1cc(/C=C/[N+](=O)[O-])cc(OC)c1` gave a growth of 40.6%. For `CC12CCC3C(CCC4Cc5[nH]c6ccccc6c5CC43C)C1CCC2O` (configuration not stated), the growth was 5.72% (active). With `COC(=O)C12CC(NC(=O)c3csc([C@@H](C[C@H](C(C)C)N(C)C(=O)[C@@H](NC(=O)[C@H]4CCCCN4C)C(C)C)OC(C)=O)n3)(C1)C2` the growth was 5.4% (active). With `CC1CN1CCCCN1CC1C` (configuration not stated) the growth was 104%. In the case of `CC(=O)O[C@H](C[C@H](C(C)C)N(C)C(=O)[C@@H](NC(=O)[C@H]1CCCCN1C)C(C)C)c1nc(C(=O)NC2CCC(C(=O)O)CC2)cs1` (some centres not stated), the growth was 26.7%. `CC[C@H](C)[C@@H]([C@@H](CC(=O)N1CCC[C@H]1[C@H](OC)[C@@H](C)C(=O)N[C@H](C)[C@@H](O)c1ccccc1)OC)N(C)C(=O)[C@@H](NC(=O)[C@@H](NC)C(C)C)C(C)C` was tested, and the growth was 9.17% (active). With `CCNc1nc(Cl)nc(NCC)n1` the growth was 102%. Work on `CCOP(=O)(NC[C@H]1O[C@](O)(CO)[C@@H](O)[C@@H]1O)OCC` yielded a growth of 105%. In the case of `CCCc1cc(O)c2c3c(c(=O)oc2c1)CN(C)CC3`, the growth was 11.9%. `CCCCN1CCCC[C@@H]1C(=O)N[C@H](C(=O)N(C)[C@H](CCc1nc(C(=O)N[C@@H](Cc2ccccc2)C[C@H](C)C(=O)OC)cs1)C(C)C)[C@@H](C)CC` was tested, and the growth was 57.5%. `O=C([O][Hg][CH2]C1COCC([CH2][Hg][O]C(=O)c2ccccc2)O1)c1ccccc1` (configuration not stated) gave a growth of 106%. `CN[C@]1(c2ccccc2Cl)CCCC[C@H]1NCCCN1CCN(C)CC1` gave a growth of 110%. For `Cn1cc(-c2csc(-c3cn(CCN4CCOCC4)c4ccc(F)cc34)n2)c2cccnc21`, the growth was 44.6%. For `CC(C)CCC1(CCCl)C(=O)NC(=O)NC1=O`, the growth was 101%. For `O=C(CCCC1CCCCC1)OCC(Cl)(Cl)Cl`, the growth was 101%. For `COC(=O)CC12CC(NC(=O)c3csc([C@@H](C[C@H](C(C)C)N(C)C(=O)[C@@H](NC(=O)[C@H]4CCCCN4C)C(C)C)OC(C)=O)n3)(C1)C2`, the growth was 7.76% (active). Compound `C#Cc1ccc2c(c1)C(c1ccccc1)=NCC(=O)N2C` has a growth of 17.4%. In the case of `COc1cccc2c1c(C(=O)C(=O)Nc1ccn[nH]1)cn2Cc1ccc(F)cc1`, the growth was 77.6%. `Clc1cccc(Cl)c1Cl` gave a growth of 107%. Compound `O=c1[nH]cc(N(CCCl)CCCl)c(=O)[nH]1` has a growth of 31.8%. With `CC(C)(N)Cc1ccccc1` the growth was 111%.
